# From PubChem
# HRas wt GTP: modulators of GTP binding to HRas wildtype, primary screen, biochemical, bead-based flow cytometry, multiplex; GTPase HRas (Homo sapiens), P01112; GST-Ras wt beads, Bodipy-FL-GTP binding; actives lie on both sides; GTP binding activity, % at 10 µM; actives 0.14% (n = 190,000); AID 759, 2007;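 active = GTP binding activity at least 20% away from the 100% baseline, either lowered as inhibitor or raised as activator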
# Target sequence (P01112 whole entry, looked up): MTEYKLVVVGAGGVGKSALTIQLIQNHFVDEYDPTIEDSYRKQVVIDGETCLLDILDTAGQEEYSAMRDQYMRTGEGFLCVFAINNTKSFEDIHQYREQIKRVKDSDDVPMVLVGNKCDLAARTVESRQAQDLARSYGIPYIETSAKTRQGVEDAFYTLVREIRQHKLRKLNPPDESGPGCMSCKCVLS
# Rac1 act GTP bind: GTP binding modulators of activated mutant Rac1, primary screen, biochemical, bead-based flow cytometry, multiplex, fluorescent GTP; Ras-related C3 botulinum toxin substrate 1 (Homo sapiens), P63000; GST-Rac1 activated beads; actives lie on both sides; 100% means binding = to untreated wells; percent activity (GTP binding), % at 10 µM; actives 0.11% (n = 190,000);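 active = GTP binding at least 20 percentage points away from the 100% baseline, in either direction, so actives lie on both sides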
# Rac1 wt GTP bind: wildtype Rac1 GTP binding modulators, primary screen, biochemical, GST-Rac1 beads, flow cytometry, multiplex; actives 0.27% (n = 190,000); Ras-related C3 botulinum toxin substrate 1 (Homo sapiens), P63000; fluorescent GTP binding; actives lie on both sides; 0 = cold GTP competed, 100 = untreated; GTP binding activity (% of control), % at 10 µM;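 active = GTP binding activity at least 20 points away from the 100% control level, either lower or higher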
# Rab2 wt GTP: modulators of GTP binding to Rab2A wildtype, primary screen, biochemical, dog, bead-based flow cytometry, multiplex | Ras-related protein Rab-2A (Canis lupus familiaris), P61105 | GST-Rab2 wt beads, Bodipy-GTP binding | GTP binding activity, % at 10 µM | actives 0.19% (n = 190,000) | AID 760, 2007;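 active = GTP binding activity at least 20 points away from 100%, either lowered or raised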
# Rab7 wt modul: modulators of GTP binding to Rab7, primary screen, biochemical, wildtype, multiplex bead flow cytometry. Rab7 GTPase wild type (dog), Bodipy-FL-GTP binding. GST-Rab7 beads, fluorescent GTP binding; actives lie on both sides; untreated = 100%, excess cold GTP = 0%. GTP binding activity (percent of control), % at 10 µM. actives 0.055% (n = 190,000). AID 758, 2007;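 active = fluorescent GTP binding to Rab7 beads changed by at least 20 points from the 100% baseline, either direction, mostly lower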;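 note: median green fluorescence of bound Bodipy-FL-GTP per Rab7 bead population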
# Cdc42 wt: modulators of GTP binding to wildtype Cdc42, primary screen, biochemical, multiplex bead flow cytometry, Bodipy-GTP | percent activity (GTP binding), % at 10 µM | Cell division control protein 42 homolog (Homo sapiens), P60953 | GST-Cdc42 beads; actives lie on both sides | AID 761, 2007 | actives 0.2% (n = 190,000);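 active = percent activity GTP binding at least 20 points away from the 100% baseline, either down as inhibitor or up as activator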;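 note: median bead fluorescence of bound Bodipy-FL-GTP at 100 nM; below 100% means less GTP binding so inhibitor and above means activator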
# Target sequence (P60953 whole entry, looked up): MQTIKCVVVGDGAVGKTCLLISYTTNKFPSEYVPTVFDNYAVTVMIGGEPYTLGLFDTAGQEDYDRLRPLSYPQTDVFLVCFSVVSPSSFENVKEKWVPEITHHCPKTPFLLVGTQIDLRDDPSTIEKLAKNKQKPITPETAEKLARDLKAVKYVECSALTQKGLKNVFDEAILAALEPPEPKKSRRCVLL
# Hits are given with their value; – = inactive; [ ] = another dose, or the depositor's remark. This is a sample that favours compounds with a hit; in the whole collection about 0.37% have one here.
SMILES,HRas wt GTP,Rac1 act GTP bind,Rac1 wt GTP bind,Rab2 wt GTP,Rab7 wt modul,Cdc42 wt
O=c1c2ccccc2nc2c3ccccc3c(NCc3ccccn3)nn12,76.0,–,65.0,74.0,–,75.0
CC(=O)c1ccc(NC(=O)C(C)Nc2ccc(Cl)cc2)cc1 (stereo not given),–,–,–,–,–,–
O=C(COc1ccc(Cl)cc1)NNC(=O)CSc1nncs1,–,–,–,–,–,–
COc1cccc2c(SCC(=O)N/N=C/c3ccccc3)cc(C)nc12,–,–,–,–,–,–
COc1ccc(N2C(=O)C3C(c4ccc(C(=O)O)cc4)NC(Cc4ccccc4)(C(=O)O)C3C2=O)c([N+](=O)[O-])c1 (stereo not given),–,–,–,–,–,–
Cc1nc(-c2ccccc2)sc1C(=O)NN,–,–,128.0[activator],120.0[activator],–,125.0[activator]
N=c1c(C(=O)NCc2ccco2)cc2c(=O)n3ccccc3nc2n1CCc1ccccc1,77,–,72,75,–,–
O=c1[nH]c(N/N=C/c2ccc(O)cc2)nc2ccccc12,76,–,77,77,–,–
O=C(O)c1ccc(NC(=S)NC2CCCCC2)cc1,–,–,–,–,–,–
N#Cc1c2nc3ccccc3nc2n2cc(NC(=O)c3ccc(F)cc3)ccc12,–,–,79,77,–,–
O=C(NC1CCCCC1)C(c1ccco1)N(Cc1ccco1)C(=O)c1ccco1 (stereo not given),64,–,–,–,–,–
CC(C)CN=Cc1c(O)c([N+](=O)[O-])cc2oc3c(c12)CCCC3,–,–,–,–,–,–
C=CCN1C(=NC(=O)CCCC(=O)O)SC2CS(=O)(=O)CC21 (stereo not given),–,–,–,–,76,–
CCOC(=O)C1CCCN(C(=O)c2cccc(NC(=O)C(CC)CC)c2)C1 (stereo not given),–,–,–,–,–,–
Cc1cc(C(=O)N=Nc2c(O)n(C(C)C)c3ccccc23)n[nH]1,–,–,–,–,–,–
CCOC(=O)/C=C1\SCC(=O)N1CCOc1cccc(Br)c1,62,–,–,79,73,–
CC(C)c1nc2oc3c(=O)[nH]cnc3c2c2c1CCC2,74,–,79,73,–,70
O=C(Nc1ncc(Cc2cccc(C(F)(F)F)c2)s1)c1ccc(-c2cccc([N+](=O)[O-])c2)o1,–,–,–,–,–,–
Nc1ccc(-c2cn3cccnc3n2)cc1,78,–,72,78,–,79
COc1ccccc1S(=O)(=O)CC(O)COc1ccc(C#N)cc1 (stereo not given),–,–,–,–,–,–
CCN(CC)C(=O)CSc1nnnn1-c1ccc(F)c(Cl)c1,–,–,–,–,–,–
CC/C(O)=C(/C#N)c1nnc2n1CCCCC2,–,–,–,–,–,–
Cc1ccc(C)c(N2CCN(C(=O)CN(C)S(=O)(=O)c3ccc4c(c3)CCC(=O)N4)CC2)c1,–,–,79,77,–,76
O=S1(=O)N=C(N(CCO)/N=C/c2ccncc2)c2ccccc21,67,76,56,66,–,64
O=C(Nc1nccs1)c1ccc(-c2cccc([N+](=O)[O-])c2)o1,–,–,76,–,–,–
SMILES,HRas wt GTP,Rac1 act GTP bind,Rac1 wt GTP bind,Rab2 wt GTP,Rab7 wt modul,Cdc42 wt
S=C(Nc1ccc(Oc2ccccc2)cc1)NC1CCCCCC1,–,–,–,–,–,79.0
Cc1nc2ncccn2c1-c1csc(Nc2ccc(N(C)C)cc2)n1,–,–,–,–,–,–
O=C(COc1ccc(Cl)cc1)N1CCN(C(=O)c2cccs2)CC1,–,–,–,–,–,–
O=c1c2ccccc2nc2c3ccccc3c(NCCO)nn12,62.0,78.0,63.0,62.0,–,58.0
COc1ccc2nc(C)cc(SCC(=O)N/N=C/c3cccc4ccccc34)c2c1,–,–,–,–,–,–
CCCc1nc2oc3c(=O)[nH]cnc3c2c2c1CCCC2,–,–,79,–,–,–
COc1ccc(NC(=O)c2cccn(CC=C(C)C)c2=O)cc1,–,–,–,–,–,–
O=C(Cc1ccccc1)NNC(=O)Nc1ccccc1,–,–,–,–,–,–
COc1ccc(CNCc2cccc(Oc3ccccc3)c2)cc1,–,–,–,–,–,–
Cn1c(O)c(C2=c3ccccc3=NC2=O)[nH]c1=S,–,–,79,–,–,–
Cc1nc2nc(SCC(=O)NCc3ccco3)nn2c(C)c1Cc1c(F)cccc1Cl,–,–,–,–,–,–
CC(C)(C)C1CCc2onc(C(=O)NC3CCCC3)c2C1 (stereo not given),–,–,–,–,–,–
COCCNc1nc(=S)[nH]c2cc(OC)c(OC)cc12,71.0,–,71.0,69.0,79.0,68.0
CCOC(=O)C1=C(N)OC2=C(C(=O)CC(C)(C)C2)C1c1cc(CSc2nnnn2C)cs1 (stereo not given),–,–,–,–,–,–
Cc1cccc(Nc2nc(NCc3ccco3)c3ccccc3n2)c1,–,–,–,72,79,–
Cc1cccn2c(=O)c(C=O)c(N3CCN(c4ccc(F)cc4)CC3)nc12,–,–,–,–,–,–
O=C(CSc1ccc2nnc(-c3cccc(F)c3)n2n1)N1CCCc2ccccc21,–,–,79,–,–,–
COc1cc2c(C)nc3c(c(C)nn3-c3ccccc3)c2cc1OC,–,–,72.0,–,–,–
CCn1cc(C(=O)O)c(=O)c2cc(F)c(N/N=C/c3ccccc3[N+](=O)[O-])cc21,63,78,64,58,77,–
Clc1ccc(CN(Cc2ccc(Cl)cc2)c2nn[nH]n2)cc1,–,77.0,–,–,–,–
O=C(C1CCCO1)N1CCN(C(=S)Nc2ccccc2C(F)(F)F)CC1 (stereo not given),–,–,–,125[activator],–,–
O=C(NCc1ccccc1F)Nc1ccc([N+](=O)[O-])cc1,–,–,–,–,–,–
Cc1cn2c(nc(=O)c3cccnc32)s1,–,–,76.0,–,–,–
O=C(CCl)Nc1cccn2ncnc12,–,–,120.0[activator],–,–,–
COC(=O)c1ncn(C2OC(COC(C)=O)C(OC(C)=O)C2OC(C)=O)n1 (stereo not given),–,–,–,–,–,–
CCC(/C=C1\Sc2ccc(OC)cc2N1CC)=C\c1sc2ccc(OC)cc2[n+]1CCCS(=O)(=O)[O-],–,–,–,–,–,–
O=C(CSC1CC(=O)N(c2ccc(C(=O)O)cc2)C1=O)Nc1ccc(Cl)cc1 (stereo not given),–,–,–,–,–,–
